# Test results from PubChem BioAssay.
# Calls of active or inactive are those of the source. Unless noted, how the calls were made is not given here.
# Experiments:
# [1] = resazurin metabolic signal in HepG2 cells – cell-based, resazurin fluorescence, 24 h, PK04 Diversity Set, profiling panel (AID 1172); details: HepG2 viability, higher = more signal; further: test concentration not given here
# [2] = budding yeast growth changes without added modifier – OD600, strain BY4716, 24 h, basal condition, primary screen (AID 1173); details: S. cerevisiae BY4716 growth, OD600, 24 h; higher = more signal, called active from +8 up or from −8 down
# [3] = viability profiling in MM1S myeloma cells – cell-based, resazurin fluorescence, basal, 24 h, PK04 Diversity Set, profiling panel (AID 1174); details: higher = more signal, called active from +8 up or from −8 down;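 further: MM1S multiple myeloma cell line; test concentration not given here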
# [4] = target: Dihydroorotate dehydrogenase (quinone), mitochondrial (Plasmodium falciparum (isolate 3D7)) (UniProt Q08210); assay: inhibition of P. falciparum DHODH – biochemical, C-terminal His tag, absorbance 600 nm, primary screen (AID 1175); details: PfDHODH enzyme, DCIP absorbance 600 nm; higher = more signal, called active from +8 up or from −8 down;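 further: recombinant parasite enzyme with a five histidine tag at its C terminus; test concentration not given here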
# [5] = inhibition of PAO1 biofilm formation – strain PAO1, LB-PBS medium, absorbance 600 nm, primary screen (AID 1176); further: test concentration not given here; details: P. aeruginosa PAO1 growth/biofilm, A600, 12 h; higher = more signal
# [6] = growth modulation of vineyard yeast isolate – strain RM11-1a, OD600, basal, 24 h, primary screen (AID 1177);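 further: cultures grown under basal conditions with no added stressor; test concentration not given here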; details: S. cerevisiae RM11-1a growth, OD600, 24 h; higher = more signal, called active from +8 up or from −8 down
# [7] = growth of efflux-deficient E. coli DRC39 – strain DRC39, OD650, 24 h, E. coli filamentation inducers, primary screen (AID 1178);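 further: growth measured as culture turbidity by optical density at 650 nm; test concentration not given here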; details: E. coli DRC39 acrAB, higher = more signal, called active from +8 up or from −8 down
# [8] = growth of efflux-deficient E. coli DRC39 – strain DRC39, OD650, 48 h, E. coli filamentation inducers, primary screen (AID 1179);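 further: screen aims at cell division blockers that make cells filament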; details: E. coli DRC39 delta-acrAB growth, higher = more signal, called active from +8 up or from −8 down
# [9] = viability profiling in RPMI8226 myeloma cells – cell-based, resazurin fluorescence, basal, 24 h, PK04 Diversity Set, profiling panel (AID 1180); details: higher = more signal;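 further: RPMI8826 multiple myeloma cell line at 5000 cells per well; test concentration not given here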
# [10] = target: E3 ubiquitin-protein ligase XIAP (Homo sapiens) (UniProt P98170); assay: small molecules binding XIAP protein – biophysical, small-molecule microarray, fluorescence 635 nm, primary screen (AID 1181); details: higher = more signal;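 further: score merges 667 nm emission and signal to noise over triplicate slides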
# E3 ubiquitin-protein ligase XIAP (Homo sapiens), sequence (P98170 whole entry, looked up): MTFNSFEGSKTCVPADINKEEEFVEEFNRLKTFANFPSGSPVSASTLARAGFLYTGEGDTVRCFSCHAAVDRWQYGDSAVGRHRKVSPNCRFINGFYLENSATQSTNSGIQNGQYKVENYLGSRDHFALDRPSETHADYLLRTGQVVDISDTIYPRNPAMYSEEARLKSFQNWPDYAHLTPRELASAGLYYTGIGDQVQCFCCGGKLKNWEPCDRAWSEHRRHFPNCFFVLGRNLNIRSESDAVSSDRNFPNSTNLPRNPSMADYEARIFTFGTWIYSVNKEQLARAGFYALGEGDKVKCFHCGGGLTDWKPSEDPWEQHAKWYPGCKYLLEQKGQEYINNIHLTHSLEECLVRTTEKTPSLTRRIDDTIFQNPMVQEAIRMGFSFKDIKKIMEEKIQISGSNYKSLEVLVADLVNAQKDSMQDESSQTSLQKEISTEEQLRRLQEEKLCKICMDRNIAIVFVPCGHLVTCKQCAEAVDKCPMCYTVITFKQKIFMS
# Dihydroorotate dehydrogenase (quinone), mitochondrial (Plasmodium falciparum (isolate 3D7)), sequence (Q08210 whole entry, looked up): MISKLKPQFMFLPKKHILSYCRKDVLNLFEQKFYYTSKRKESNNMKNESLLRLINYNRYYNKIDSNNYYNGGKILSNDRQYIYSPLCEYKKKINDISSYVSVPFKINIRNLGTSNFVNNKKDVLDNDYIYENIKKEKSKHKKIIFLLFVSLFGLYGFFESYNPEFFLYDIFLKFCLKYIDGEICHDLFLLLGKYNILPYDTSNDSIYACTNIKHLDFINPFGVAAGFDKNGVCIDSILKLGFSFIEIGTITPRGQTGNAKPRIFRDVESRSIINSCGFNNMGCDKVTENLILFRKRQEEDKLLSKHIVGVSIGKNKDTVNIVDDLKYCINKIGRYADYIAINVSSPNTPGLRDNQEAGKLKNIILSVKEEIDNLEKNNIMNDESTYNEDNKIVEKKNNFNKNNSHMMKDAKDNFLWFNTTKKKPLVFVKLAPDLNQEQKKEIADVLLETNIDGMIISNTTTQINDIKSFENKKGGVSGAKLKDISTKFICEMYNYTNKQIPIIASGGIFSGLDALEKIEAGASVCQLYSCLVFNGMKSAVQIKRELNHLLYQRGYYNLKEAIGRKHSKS
SMILES,z-score [1],z-score [2],z-score [3],composite z-score [4],z-score [5],z-score [6],z-score [7],z-score [8],z-score [9],composite z-score [10]
N#Cc1ccc(C(O)C2C=CC3C(=O)NC(=O)C3N2Nc2ccc(Cl)cc2Cl)cc1 (stereo not given),-1.53,-14.4 (active),-1.43 (inactive),-0.173 (inactive),1.26 (inactive),-0.633 (inactive),-0.48 (inactive),-0.413 (inactive),-1.35,0.0856
CN(C)CCCNC(=O)[C@@H]1c2ccccc2C(=O)N(Cc2ccccc2C(F)(F)F)[C@H]1c1ccc(CO)cc1,0.788,-0.779 (inactive),0.744 (inactive),-0.0587 (inactive),-0.534 (inactive),0.171 (inactive),0.858 (inactive),0.783 (inactive),0.7,-0.0344
CC(C)(C)N1CC=CC23O[C@@H]4C=CCOC(=O)[C@@H]4[C@H]2C(=O)N(CCO)[C@@H]3C1=O (stereo not given in full),-0.237,0.377 (inactive),-0.0504 (inactive),-0.0529 (inactive),-0.994 (inactive),0.0505 (inactive),0.0531 (inactive),-0.147 (inactive),-0.167,-0.0969
CC(C)(C)OC(=O)CC[C@@]1(C(=O)NCCN2CCOCC2)N=C(c2ccc(OCCCO)cc2)O[C@@H]1c1ccccc1CN=[N+]=[N-],0.535,-0.51 (inactive),-0.743 (inactive),-0.918 (inactive),-0.0988 (inactive),-0.922 (inactive),-0.407 (inactive),-0.721 (inactive),-0.28,-0.0559
C=CCOC(=O)[C@H]1[C@@H]2C(=O)O[C@@H](c3ccccc3)[C@@H](c3ccccc3)N2[C@@H](c2ccc(OCCOC(=O)[C@@H]3C[C@@H]4C(=O)N[C@@H](CCCC[N+](C)(C)C)C(=O)N4[C@@H]3c3ccc(O)cc3)cc2)[C@]12C(=O)Nc1ccc(I)cc12,-0.0156,0.118 (inactive),-1.17 (inactive),-2.21 (inactive),1.12 (inactive),2.46 (inactive),-1.46 (inactive),-1.11 (inactive),-0.854,0.261
O=C1O[C@@H](c2ccccc2)[C@@H](c2ccccc2)N2[C@@H](c3ccc(OCCO)cc3)[C@]3(C(=O)Nc4ccc(C#CC5(O)CCCCCC5)cc43)[C@@H](C(=O)O)[C@H]12,-0.253,-0.431 (inactive),1.12 (inactive),-2.17 (inactive),1.27 (inactive),3.11 (inactive),0.876 (inactive),1.06 (inactive),-0.121,-0.148
COC(=O)C1=CC(CCCO)=CC(c2cccs2)N(Cc2cc3c(cc2Br)OCO3)C=C1C(=O)OC (stereo not given),-0.245,-0.23 (inactive),0.182 (inactive),-0.851 (inactive),0.173 (inactive),1.92 (inactive),0.404 (inactive),-0.372 (inactive),0.365,0.344
CCCC=C(CCC)[C@@H](NC(=O)OCC(C)C)c1ccc(C(=O)OC)cc1,1.78,0.463 (inactive),0.287 (inactive),-0.456 (inactive),0.523 (inactive),-0.578 (inactive),0.386 (inactive),-0.0328 (inactive),0.754,0.0651
Cc1ccccc1C(O)C1C=CC2C(=O)N(c3ccccc3)C(=O)C2N1Nc1ccccc1 (stereo not given),-0.341,-2.84 (inactive),-0.516 (inactive),0.106 (inactive),0.956 (inactive),0.0725 (inactive),-0.36 (inactive),0.372 (inactive),-0.0175,0.265
CCCCCCc1nc(-c2ccc(-c3ccc(Cl)c(Cl)c3)o2)cc2c1[Si](C(C)C)(C(C)C)OC2,0.373,-7.31 (inactive),-0.273 (inactive),-1.97 (inactive),-0.558 (inactive),-0.878 (inactive),0.522 (inactive),0.395 (inactive),-0.151,-0.0233
C[N+](C)(C)CCCCNC(=O)[C@H]1C[C@H]2C(=O)N[C@@H](Cc3ccccc3)C(=O)N2[C@H]1c1cccc(OCCO)c1,-3.26,1.07 (inactive),-0.476 (inactive),-30.8 (active),0.544 (inactive),0.103 (inactive),0.548 (inactive),0.779 (inactive),-0.863,0.459
COC(=O)[C@@]1(Cc2ccccc2)[C@H]2c3cc(C(=O)N(C)C)n(CCO)c3C[C@H]2CN1C(=O)c1ccccc1,-0.546,1.24 (inactive),-1.28 (inactive),0.0058 (inactive),0.274 (inactive),0.329 (inactive),-0.751 (inactive),-0.217 (inactive),-1.11,-0.0152
COCCCNC(=O)[C@@]1(Sc2ccc(C)cc2)CC(=O)N(Cc2ccccc2C(F)(F)F)[C@@H]1c1ccc(CO)cc1I,-1.07,-2.19 (inactive),-2.56 (inactive),0.0681 (inactive),0.0993 (inactive),-1.2 (inactive),-0.473 (inactive),0.0799 (inactive),-2.75,0.419
CC(C)C(CO)N1C(=O)[C@@H]2C3C(=O)OCCC/C=C\[C@H]3OC23C=CCN(Cc2ccccc2)C(=O)[C@@H]13 (stereo not given in full),0.49,-0.612 (inactive),0.607 (inactive),-0.479 (inactive),-1.03 (inactive),-0.0566 (inactive),1.15 (inactive),0.755 (inactive),1.14,-0.166
C=CC[C@]1(C(=O)NCC(O)CO)COC(c2ccc(OCCCO)cc2)=N1 (stereo not given in full),-0.25,0.369 (inactive),-0.772 (inactive),0.233 (inactive),2.29 (inactive),1.33 (inactive),-0.34 (inactive),-0.471 (inactive),-0.412,-0.266
COCCOC(=O)N1C(=O)[C@@]2(c3ccccc31)[C@H](C(=O)N1CCN(c3ncccn3)CC1)[C@H]1C(=O)O[C@H](c3ccccc3)[C@H](c3ccccc3)N1[C@@H]2c1ccccc1OCCO,-0.482,1.76 (inactive),-0.684 (inactive),-1.35 (inactive),3.3 (inactive),2.04 (inactive),0.858 (inactive),0.611 (inactive),1.69,-0.0095
COCCOC(=O)N1C(=O)[C@@]2(c3cc(C#CCC(C(=O)OC)C(=O)OC)ccc31)[C@H](C(=O)Nc1nc3ccccc3s1)[C@H]1C(=O)O[C@H](c3ccccc3)[C@H](c3ccccc3)N1[C@@H]2c1ccc(OCCO)cc1,0.318,1.18 (inactive),0.961 (inactive),-0.859 (inactive),2.54 (inactive),2.25 (inactive),-0.0125 (inactive),0.972 (inactive),-0.177,0.214
O=C1C=C(c2ccccc2)C(=O)C2=C1CC([C@H]1Oc3ccccc3S(=O)(=O)N3CCC[C@@H]13)=CC2,0.203,-3.37 (inactive),-7.16 (inactive),-1.54 (inactive),-0.0461 (inactive),-0.926 (inactive),0.0769 (inactive),-0.807 (inactive),-4.88,-0.127
O=C(NC1CC1)[C@@H]1c2ccccc2C(=O)N(Cc2ccc(OC(F)(F)F)cc2)[C@H]1c1ccc(CO)cc1,1.26,-0.327 (inactive),1.23 (inactive),0.347 (inactive),-0.233 (inactive),-0.544 (inactive),0.392 (inactive),1.11 (inactive),0.718,-0.239
C=CCC(OC(C)=O)[C@@H]1[C@@H](N(Cc2cc3ccccc3o2)C(=O)c2cccc3ccccc23)c2cc(OCCCO)ccc2N1C(=O)c1ccc2ccccc2n1 (stereo not given in full),-1.01,-0.711 (inactive),-0.367 (inactive),0.364 (inactive),0.256 (inactive),0.202 (inactive),0.935 (inactive),0.207 (inactive),-0.544,-0.393
CO[C@H]1O[C@H](CO)[C@@H](OC(=O)Nc2ccccc2-c2ccccc2)[C@H](OC(=O)Nc2ccccc2)[C@H]1OC(=O)Nc1ccccc1,-1.68,0.788 (inactive),-3.07 (inactive),-0.0626 (inactive),2.11 (inactive),2.81 (inactive),1.15 (inactive),0.172 (inactive),-2.06,0.0479
NC(=O)NCC#Cc1ccc2c(c1)[C@]1(C(=O)N2)[C@H](c2ccc(OCCO)cc2)N2[C@H](c3ccccc3)[C@H](c3ccccc3)OC(=O)[C@H]2[C@@H]1C(=O)NC[C@H](O)c1ccccc1,1.12,1.63 (inactive),0.473 (inactive),-0.256 (inactive),0.489 (inactive),2.58 (inactive),0.826 (inactive),0.107 (inactive),1.29,0.0697
COc1ccc([Si](C)(C)[C@@H]2[C@@H](CC(=O)N3CCC[C@H]3CO)O[C@]3(C(=O)N(Cc4ccc(N5CCOC5=O)cc4)c4ccccc43)[C@H]2C)cc1,-1.39,-0.793 (inactive),-2.01 (inactive),-2.19 (inactive),1.06 (inactive),-0.975 (inactive),0.0669 (inactive),0.459 (inactive),-2.98,0.0819
[N-]=[N+]=NCc1ccccc1[C@@H]1OC(c2ccc(OCCCO)cc2)=N[C@]1(Cc1ccccc1N=[N+]=[N-])C(=O)NCC(O)CO (stereo not given in full),-0.897,-0.815 (inactive),-0.954 (inactive),-0.728 (inactive),0.507 (inactive),0.628 (inactive),-0.0582 (inactive),0.625 (inactive),-1.47,0.243
CN(C)CCCCNC(=O)[C@H]1C[C@H]2C(=O)NCC(=O)N2[C@H]1c1ccc(O)cc1,1.1,-0.0401 (inactive),0.917 (inactive),0.373 (inactive),-0.599 (inactive),1.56 (inactive),0.0662 (inactive),-0.363 (inactive),0.511,0.147
